Assay results: PubChem BioAssay (EPA / NIEHS)
Active and inactive are the calls of the source. Rule for the calls: active = hit-call score of the fitted dose curve at least 0.9, where 1 is the maximum; inactive = score below 0.9.

Legend:
[1] = molecular target: Transcription factor E2F1 (Homo sapiens) (UniProt Q01094); assay: ATG_E2F_CIS: Attagene CIS-FACTORIAL HepG2 Assay for human E2F Transcription Factor 1 (AID 2282935); details: HepG2 Attagene cis-reporter, E2F reporter RNA transcripts; actives raise or lower the signal
Transcription factor E2F1 (Homo sapiens), sequence (Q01094 whole entry, looked up): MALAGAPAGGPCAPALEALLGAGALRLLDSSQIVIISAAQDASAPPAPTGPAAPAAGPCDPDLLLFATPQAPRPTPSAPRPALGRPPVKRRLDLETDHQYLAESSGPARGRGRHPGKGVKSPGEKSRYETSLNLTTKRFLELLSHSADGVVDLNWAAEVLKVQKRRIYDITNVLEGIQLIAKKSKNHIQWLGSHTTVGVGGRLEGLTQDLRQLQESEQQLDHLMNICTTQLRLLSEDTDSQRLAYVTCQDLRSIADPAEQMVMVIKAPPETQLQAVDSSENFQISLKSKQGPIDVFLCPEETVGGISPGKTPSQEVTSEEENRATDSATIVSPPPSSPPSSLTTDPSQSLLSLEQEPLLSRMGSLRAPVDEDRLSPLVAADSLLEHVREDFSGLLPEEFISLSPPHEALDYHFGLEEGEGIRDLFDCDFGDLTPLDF
Method in brief: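 HepG2 cells transiently transfected with multiplexed cis-element reporter units, dosed for 24 h. Reporter mRNA measured by RT-PCR, 6-FAM primer-extension labeling, HpaI digestion and capillary electrophoresis; bidirectional fit versus DMSO baseline.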

[2] = ATG_E_Box_CIS: Attagene CIS-FACTORIAL HepG2 Assay for human Enhancer Box (E-box) (AID 2282936); details: HepG2 E-box cis-reporter transcription, actives raise or lower the signal
Method in brief: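 HepG2 cells transiently transfected with multiplexed cis-element reporter units sensing endogenous transcription factor activity; 24 h compound exposure. Reporter mRNA measured by RT-PCR, 6-FAM primer extension, HpaI digestion and capillary electrophoresis; bidirectional fit versus DMSO.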

[3] = ATG_M_61_CIS: Attagene CIS-FACTORIAL HepG2 Assay for M61 Transcription Factor (Internal Marker) (AID 2282937); details: HepG2 Attagene CIS-FACTORIAL M61 internal marker reporter; actives raise or lower the signal
Method in brief: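 Background-control endpoint: HepG2 cells with cis-regulated reporter constructs, 24 h exposure, reporter mRNA detected via fluorescent primer extension and capillary electrophoresis; values from bidirectional fitting with DMSO baseline.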

[4] = ATG_EGR_CIS: Attagene CIS-FACTORIAL HepG2 Assay for human Early Growth Response 1 (EGR1) (AID 2282938); details: HepG2 Attagene CIS-FACTORIAL EGR reporter mRNA; actives raise or lower the signal
Method in brief: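 Endpoint derived by bidirectional fitting versus DMSO vehicle. Method: cis-promoter reporter units transfected into HepG2, 24 h dosing, RNA isolation, RT-PCR with 6-FAM primer extension and HpaI digestion, then capillary electrophoresis fluorescence detection.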

[5] = ATG_M_19_CIS: Attagene CIS-FACTORIAL HepG2 Assay for M19 Transcription Factor (Internal Marker) (AID 2282939); details: HepG2 Attagene CIS-FACTORIAL M19 internal marker reporter; actives raise or lower the signal
Method in brief: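 Readout: fluorescent reporter-transcript fragments by capillary electrophoresis after RT-PCR. Human HepG2 liver cells carried transfected MRTU constructs reporting endogenous transcription-factor activity; exposure 24 h. Gain or loss of signal fitted relative to DMSO.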

[6] = ATG_Ets_CIS: Attagene CIS-FACTORIAL HepG2 Assay for human Erythroblast Transformation Specific (ETS) (AID 2282941); details: HepG2 ETS cis-reporter transcription, actives raise or lower the signal
Method in brief: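 Human HepG2 hepatoma cells were transiently transfected with promoter-driven reporter constructs and treated for 24 hours. Reporter transcripts were quantified by RT-PCR with fluorescent primer extension; bidirectional curve fitting used DMSO as reference.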

[7] = molecular target: Hepatocyte nuclear factor 3-beta (Homo sapiens) (UniProt Q9Y261); assay: ATG_FoxA2_CIS: Attagene CIS-FACTORIAL HepG2 Assay for human Forkhead box A2 (FOXA2) (AID 2282942); details: HepG2 cis-reporter transcription factor activity, 24 h; actives raise or lower the signal
Hepatocyte nuclear factor 3-beta (Homo sapiens), sequence (Q9Y261 whole entry, looked up): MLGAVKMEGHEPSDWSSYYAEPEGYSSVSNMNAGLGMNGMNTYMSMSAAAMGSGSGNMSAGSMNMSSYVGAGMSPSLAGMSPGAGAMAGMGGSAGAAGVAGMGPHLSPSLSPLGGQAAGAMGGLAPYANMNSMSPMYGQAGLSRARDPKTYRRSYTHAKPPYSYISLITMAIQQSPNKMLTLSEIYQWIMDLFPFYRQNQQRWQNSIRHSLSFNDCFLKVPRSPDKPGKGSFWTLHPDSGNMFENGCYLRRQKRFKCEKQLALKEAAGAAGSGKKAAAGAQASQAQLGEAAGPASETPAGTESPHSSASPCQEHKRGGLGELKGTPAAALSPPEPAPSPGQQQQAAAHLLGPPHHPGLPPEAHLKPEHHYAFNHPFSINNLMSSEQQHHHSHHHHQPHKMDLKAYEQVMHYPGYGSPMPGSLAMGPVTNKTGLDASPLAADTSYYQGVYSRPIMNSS
Method in brief: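 Measured: reporter mRNA induction or loss in HepG2 transiently carrying multiple cis-regulated reporter units, 24 h after dosing. Quantified by RT-PCR plus capillary electrophoresis, normalised to DMSO.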

[8] = ATG_FoxO_CIS: Attagene CIS-FACTORIAL HepG2 Assay for human Forkhead box O (FoxO) (AID 2282943); details: HepG2 Attagene cis-reporter, FoxO element, mRNA; actives raise or lower the signal
Method in brief: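 HepG2 cells transiently transfected with cis-promoter-driven multiple reporter transcription units; 24 h after chemical dosing, reporter mRNA quantified by RT-PCR, fluorescent primer extension, HpaI digestion and capillary electrophoresis. Bidirectional fitting versus DMSO baseline.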

[9] = ATG_GATA_CIS: Attagene CIS-FACTORIAL HepG2 Assay for human GATA Binding Protein (AID 2282944); details: HepG2 GATA cis-element reporter, Attagene multiplex mRNA; actives raise or lower the signal
Method in brief: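 Read-out: fluorescent reporter mRNA fragments resolved by capillary electrophoresis after RT-PCR. Human liver HepG2 cells carried transiently transfected cis-regulated reporter constructs; chemicals incubated 24 h; gain or loss of signal fitted relative to DMSO.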

[10] = ATG_GLI_CIS: Attagene CIS-FACTORIAL HepG2 Assay for human Zinc Finger Protein GLI1 (AID 2282945); details: HepG2, Attagene cis-factorial reporter mRNA, GLI element; actives raise or lower the signal
Method in brief: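 HepG2 cells transiently transfected with cis-promoter multiplexed reporter units report endogenous transcription factor activity. After 24 h chemical exposure, reporter mRNA was quantified by RT-PCR, 6-FAM labelling, HpaI digestion and capillary electrophoresis, with bidirectional fitting against DMSO.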

[11] = molecular target: Bile acid receptor (Homo sapiens) (UniProt Q96RI1); assay: ATG_IR1_CIS: Attagene CIS-FACTORIAL HepG2 Assay for human Nuclear Receptor Subfamily 1 Group H Member 4 (NR1H4), IR1 submotif (AID 2282946); details: IR1 reporter transcription, actives raise or lower the signal
Bile acid receptor (Homo sapiens), sequence (Q96RI1 whole entry, looked up): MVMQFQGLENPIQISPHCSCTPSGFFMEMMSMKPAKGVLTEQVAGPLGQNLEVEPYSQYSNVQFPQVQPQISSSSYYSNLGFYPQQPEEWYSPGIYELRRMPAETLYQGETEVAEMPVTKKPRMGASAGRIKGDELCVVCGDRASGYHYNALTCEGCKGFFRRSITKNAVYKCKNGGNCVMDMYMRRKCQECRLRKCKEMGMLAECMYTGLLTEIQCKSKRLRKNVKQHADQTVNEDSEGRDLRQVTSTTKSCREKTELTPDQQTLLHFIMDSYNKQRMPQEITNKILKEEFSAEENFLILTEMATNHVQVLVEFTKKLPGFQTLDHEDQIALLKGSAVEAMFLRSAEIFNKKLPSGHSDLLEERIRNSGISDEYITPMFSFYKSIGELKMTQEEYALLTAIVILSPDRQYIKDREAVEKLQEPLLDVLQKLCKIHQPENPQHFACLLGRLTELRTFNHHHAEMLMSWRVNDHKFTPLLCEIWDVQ
Method in brief: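 Transient MRTU transfection, HepG2; 24 h dosing; RNA → RT-PCR → 6-FAM primer extension → HpaI digest → capillary electrophoresis fluorescence. Gain/loss of signal fitted relative to DMSO.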

[12] = ATG_ISRE_CIS: Attagene CIS-FACTORIAL HepG2 Assay for human Interferon Regulatory Factor 1 (IRF1) binding to an Interferon-Stimulated Response Element (ISRE) (AID 2282948); details: HepG2 ISRE cis-reporter (Attagene), mRNA transcription readout; actives raise or lower the signal
Method in brief: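 Cell-based cis-reporter assay; HepG2; 24 h exposure; reporter mRNA by RT-PCR plus capillary electrophoresis fluorescence; activity in either direction scored relative to DMSO.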

[13] = ATG_M_32_CIS: Attagene CIS-FACTORIAL HepG2 Assay for M32 Transcription Factor (Internal Marker) (AID 2282949); details: HepG2 Attagene cis-factorial M32 reporter, mRNA; actives raise or lower the signal;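 note: background control marker of the multiplexed CIS panel rather than a real target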
Method in brief: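 Following 24 h chemical exposure of HepG2 cells transiently expressing cis-promoter reporter constructs, reporter transcript levels were determined by RT-PCR with fluorescent labelling and capillary electrophoresis, then fitted bidirectionally against DMSO.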

[14] = ATG_M_06_CIS: Attagene CIS-FACTORIAL HepG2 Assay for M06 Transcription Factor (Internal Marker) (AID 2282950); details: HepG2 Attagene CIS-FACTORIAL M06 internal marker reporter; actives raise or lower the signal
Method in brief: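 Terse: HepG2, transient MRTU transfection (FuGene 6), 24 h dosing; total RNA, oligo(dT) RT, PCR, FAM label, HpaI cut, capillary electrophoresis; bidirectional fit vs DMSO baseline; background-control endpoint.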

[15] = molecular target: Hypoxia-inducible factor 1-alpha (Homo sapiens) (UniProt Q16665); assay: ATG_HIF1a_CIS: Attagene CIS-FACTORIAL HepG2 Assay for human Hypoxia Inducible Factor 1 (HIF1A) (AID 2282951); details: HepG2 Attagene cis-factorial HIF1a reporter transcription; actives raise or lower the signal
Hypoxia-inducible factor 1-alpha (Homo sapiens), sequence (Q16665 whole entry, looked up): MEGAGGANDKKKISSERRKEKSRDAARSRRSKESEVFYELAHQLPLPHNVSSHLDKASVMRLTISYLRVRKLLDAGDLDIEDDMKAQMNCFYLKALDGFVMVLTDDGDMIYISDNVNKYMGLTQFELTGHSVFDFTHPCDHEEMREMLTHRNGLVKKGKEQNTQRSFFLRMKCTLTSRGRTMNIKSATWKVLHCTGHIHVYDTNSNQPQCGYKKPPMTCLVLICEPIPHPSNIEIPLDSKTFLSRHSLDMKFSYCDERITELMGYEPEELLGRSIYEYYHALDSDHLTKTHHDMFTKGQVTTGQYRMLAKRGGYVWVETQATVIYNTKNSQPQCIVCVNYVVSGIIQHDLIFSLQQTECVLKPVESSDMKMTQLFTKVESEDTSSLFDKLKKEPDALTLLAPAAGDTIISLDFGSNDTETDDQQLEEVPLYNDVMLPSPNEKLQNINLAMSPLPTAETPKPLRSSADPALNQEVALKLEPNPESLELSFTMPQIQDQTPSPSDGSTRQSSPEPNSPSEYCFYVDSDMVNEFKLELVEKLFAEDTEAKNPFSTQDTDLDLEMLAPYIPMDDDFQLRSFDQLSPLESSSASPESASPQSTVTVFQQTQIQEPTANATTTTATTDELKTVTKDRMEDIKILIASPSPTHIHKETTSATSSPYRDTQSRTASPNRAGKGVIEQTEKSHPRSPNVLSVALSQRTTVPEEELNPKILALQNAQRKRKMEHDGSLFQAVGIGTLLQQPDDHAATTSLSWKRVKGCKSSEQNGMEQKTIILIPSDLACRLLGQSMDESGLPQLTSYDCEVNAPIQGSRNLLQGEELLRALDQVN
Method in brief: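 Dosed 24 h, transfected HepG2 cells yielded total RNA whose reporter transcripts were RT-PCR-amplified and sized by capillary electrophoresis using fluorescent labelling; DMSO defined baseline, with gain and loss of signal both fitted.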

[16] = molecular target: Hepatocyte nuclear factor 6 (Homo sapiens) (UniProt Q9UBC0); assay: ATG_HNF6_CIS: Attagene CIS-FACTORIAL HepG2 Assay for human Hepatocyte Nuclear Factor 6 (HNF6) (AID 2282952); details: HepG2 Attagene cis-factorial HNF6 reporter transcription; actives raise or lower the signal
Hepatocyte nuclear factor 6 (Homo sapiens), sequence (Q9UBC0 whole entry, looked up, the tested form may be a part): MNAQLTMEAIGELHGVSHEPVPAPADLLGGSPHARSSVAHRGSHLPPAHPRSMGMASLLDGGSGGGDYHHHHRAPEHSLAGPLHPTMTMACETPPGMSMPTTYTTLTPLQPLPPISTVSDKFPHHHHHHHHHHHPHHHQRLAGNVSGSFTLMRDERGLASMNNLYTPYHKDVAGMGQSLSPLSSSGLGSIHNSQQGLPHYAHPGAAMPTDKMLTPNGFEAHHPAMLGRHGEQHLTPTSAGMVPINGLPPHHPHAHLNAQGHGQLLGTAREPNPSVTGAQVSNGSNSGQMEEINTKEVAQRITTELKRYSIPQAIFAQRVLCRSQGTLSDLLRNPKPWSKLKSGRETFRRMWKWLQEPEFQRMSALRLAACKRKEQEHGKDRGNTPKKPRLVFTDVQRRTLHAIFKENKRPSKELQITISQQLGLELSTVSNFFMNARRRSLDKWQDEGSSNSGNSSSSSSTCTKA
Method in brief: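 Reporter mRNA induction or loss in HepG2 after 24 h exposure; transient cis-MRTU transfection; fragments quantified by capillary electrophoresis; bidirectional analysis, DMSO as negative control.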

[17] = molecular target: Heat shock factor protein 1 (Homo sapiens) (UniProt Q00613); assay: ATG_HSE_CIS: Attagene CIS-FACTORIAL HepG2 Assay for human Heat Shock Transcription Factor 1 (HSE) (AID 2282953); details: HepG2 HSE cis-reporter, Attagene RNA transcription; actives raise or lower the signal
Heat shock factor protein 1 (Homo sapiens), sequence (Q00613 whole entry, looked up, the tested form may be a part): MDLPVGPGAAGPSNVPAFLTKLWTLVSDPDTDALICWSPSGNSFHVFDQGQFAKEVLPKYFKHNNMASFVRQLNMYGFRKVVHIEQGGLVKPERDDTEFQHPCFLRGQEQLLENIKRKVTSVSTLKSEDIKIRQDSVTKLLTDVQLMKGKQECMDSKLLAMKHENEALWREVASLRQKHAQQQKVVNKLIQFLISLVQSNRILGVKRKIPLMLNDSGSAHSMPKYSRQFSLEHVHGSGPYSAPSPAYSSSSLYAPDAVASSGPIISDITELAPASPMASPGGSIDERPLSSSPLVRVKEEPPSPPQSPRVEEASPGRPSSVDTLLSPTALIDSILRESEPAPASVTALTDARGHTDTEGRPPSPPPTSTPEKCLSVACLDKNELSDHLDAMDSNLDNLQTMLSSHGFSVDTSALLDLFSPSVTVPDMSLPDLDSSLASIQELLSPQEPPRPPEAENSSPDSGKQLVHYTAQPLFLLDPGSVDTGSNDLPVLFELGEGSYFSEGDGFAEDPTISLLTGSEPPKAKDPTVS
Method in brief: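 Read-out: fluorescence of reporter-specific RT-PCR fragments separated by capillary electrophoresis. HepG2 carrying transfected cis-element reporter units; 24 h dosing; activity fitted in both directions relative to DMSO baseline.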

[18] = ATG_GRE_CIS: Attagene CIS-FACTORIAL HepG2 Assay for human Glucocorticoid Response Elements (GRE) (AID 2282947); details: HepG2 GRE cis-reporter, Attagene multiplex mRNA; actives raise or lower the signal
Method in brief: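 HepG2 cells transiently transfected with multiple cis-promoter reporter units measure endogenous TF activity; 24 h compound exposure. Reporter mRNA quantified by RT-PCR, FAM labelling, HpaI digestion and capillary electrophoresis; bidirectional fit vs DMSO baseline.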

[19] = ATG_MRE_CIS: Attagene CIS-FACTORIAL HepG2 Assay for human Metal Responsive Element (MRE) (AID 2282954); details: HepG2 MRE cis-reporter transcription, Attagene multiplex; actives raise or lower the signal
Method in brief: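 HepG2 cells transiently transfected with multiple cis-element reporter units measure endogenous MTF1-driven transcription. After 24 h compound exposure, reporter mRNA is quantified by RT-PCR with 6-FAM labelling, HpaI digestion and capillary electrophoresis; bidirectional fits versus DMSO.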

[20] = ATG_ERE_CIS: Attagene CIS-FACTORIAL HepG2 Assay for Estrogen Response Element (ERE) (AID 2282940); details: HepG2 ERE cis-reporter, Attagene RNA transcript; actives raise or lower the signal
Method in brief: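 Readout: reporter mRNA induction by RT-PCR, FAM-labelled primer extension, HpaI digestion and capillary electrophoresis, 24 h after dosing transfected HepG2 cells. Endogenous transcription factors act on cis-element-regulated reporters. Gain or loss fitted against DMSO.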

Measured: AC50

CCCCOCC(C)OCC(C)O (stereo not given)
inactive: [1] | [2] | [3] | [4] | [5] | [6] | [7] | [8] | [9] | [10] | [11] | [12] | [13] | [14] | [15] | [16] | [17]

CC1COC(=O)O1 (stereo not given)
inactive: [1] | [2] | [3] | [4] | [5] | [6] | [7] | [8] | [9] | [10] | [11] | [18] | [12] | [13] | [14] | [15] | [16] | [17] | [19]

CC(C)N1C(=O)c2ccccc2C1=O
active: [20] 74.7 µM
inactive: [1] | [2] | [3] | [4] | [6] | [7] | [8] | [9] | [10] | [12] | [13] | [14] | [15] | [16] | [17]

C=C(C)CCCC(C)CCO (stereo not given)
inactive: [1] | [2] | [3] | [4] | [5] | [20] | [6] | [7] | [8] | [10] | [14] | [15] | [16] | [17] | [19]

CC(C)COC(=O)c1ccccc1O
inactive: [1] | [2] | [3] | [4] | [5] | [6] | [7] | [8] | [9] | [10] | [12] | [13] | [14] | [15] | [16] | [17] | [19]

CC/C(=C(\c1ccccc1)c1ccc(OCCN(C)C)cc1)c1ccccc1
inactive: [1] | [2] | [3] | [4] | [5] | [6] | [7] | [8] | [9] | [10] | [13] | [14] | [15] | [16] | [17] | [19]
